Results as given in PubChem BioAssay (Tox21).
Where “and” joins values, the source holds several entries; their conditions need not be identical. Equal entries are not always repeated. Results filed as inconclusive are left out. Calls of active or inactive are those of the source. Calls come from the whole dose curve; as a rule, active = well fitted cell-killing curve with a large enough effect in the repeat runs; inconclusive = weak or mixed curves, or effect the other way; inactive = flat fitted curve, though single readings scatter.

experiment: qHTS RealTime-Glo MT Cell Viability Assay in HEK293 cells - 40 hour (AID 1224874); details: RealTime-Glo luminescence; max response: hits give low values; note: nearly all actives have a fitted effect of over 50% in size
Text: U.S. Tox21 Program National Center for Advancing Translational Sciences [NCATS] NIH Chemical Genomics Center [NCGC] U.S. Environmental Protection Agency [EPA] National Institutes of Environmental Health Sciences [NIEHS] National Toxicology Program [NTP] U.S. Food and Drug Administration [FDA] Tox21 Assay Overview: Measure of cell viability is critical in the cell-base assay. Analysis of cell viability is necessary for the characterization of cell responses to cytotoxic drugs and environmental stress. A RealTime-Glo MT Cell Viability Assay to monitor cell viability in real time of continues cell culture during 40 hours of compound treatment was used to screen Tox21 10K library compounds in Hek293 cells. The RealTime-Glo MT Cell Viability Assay is a nonlytic, homogeneous, bioluminescent method to measure cell viability in real time using a simple, plate-based method. The assay involves adding NanoLuc luciferase and a cell-permeant prosubstrate to cells in culture. Viable cells reduce the proprietary prosubstrate to generate a substrate for NanoLuc luciferase. This substrate diffuses from cells into the surrounding culture medium, where it is rapidly used by the NanoLuc Enzyme to produce a luminescent signal. The signal correlates with the number of viable cells, making the assay well suited for cytotoxicity studies.
Tox21 Assay Protocol Summary: The mixture of Hek293 cell suspension and reagents were dispensed at 600cells/6 ul/well in 1536-well tissue culture treated black solid bottom plates using a Multidrop dispenser. After the assay plates were incubated at a 37 C/5% CO2 incubator for 5 hours, 23 nL of compounds dissolved in DMSO, positive and negative controls was transferred to the assay plate by a pintool work station. The plates were incubated at 37 C for 40 hours. The luminescence intensity were measured at 0h, 8h, 16h, 24h, 32h and 40h time points using ViewLux plate reader during compound treatment.
% is set by controls: 0 for no effect and ±100 for the full control effect; potency is the fitted concentration of half-maximal effect.

Question: Which Potency does the source give for COc1ccc(C(c2ccc(OC)cc2)C(Cl)(Cl)Cl)cc1 here?
Answer: The Potency was 52.6 µM (active).

Question: Which Potency does the source give for Cc1cc(C(C)(C)c2ccc(O)c(C)c2)ccc1O here?
Answer: Its Potency is 20.8 µM (active).

Question: For O=[N+]([O-])c1c(Cl)c(Cl)cc(Cl)c1Cl, which max response is on record?
Answer: The max response was 0.554% (inactive).

Question: Which max response does the source give for O=C1C(I)=CC(=C(c2cc(I)c(O)c(I)c2)c2ccccc2C(=O)O)C=C1I here?
Answer: Its max response is -8.4% (inactive).

Question: With CC(c1ccccc1)(c1ccc(O)cc1)c1ccc(O)cc1 as the compound, how does the Potency read?
Answer: The Potency was 43.6 µM (active).

Question: Which Potency does the source give for CO/C=C(/C(=O)OC)c1ccccc1Oc1cc(Oc2ccccc2C#N)ncn1 here?
Answer: The Potency was 33.8 µM (active).

Question: With CCOC(=O)C(O)(c1ccc(Cl)cc1)c1ccc(Cl)cc1 as the compound, how does the Potency read?
Answer: The Potency was 22.1 µM (active) and 34.7 µM (active).

Question: For OCC(c1ccc(Cl)cc1)c1ccc(Cl)cc1, which Potency is on record?
Answer: Its Potency is 38.9 µM (active).

Question: Which Potency does the source give for CN1CSC(=S)N(C)C1 here?
Answer: Its Potency is 13.7 µM (active) and 21.8 µM (active).

Question: With COc1cc(OC)c(OC)cc1C=O as the compound, how does the max response read?
Answer: Its max response is -0.404% (inactive).

Question: Which max response does the source give for Cc1ccc2nc3sc(=O)sc3nc2c1 here?
Answer: Its max response is 3.19% (inactive).

Question: Which Potency does the source give for Cc1nnc2n1-c1sc(CCc3ccc(CC(C)C)cc3)cc1C(c1ccccc1Cl)=NC2C (stereo not drawn) here?
Answer: Its Potency is 9.52 µM (active).

Question: For O=C(c1ccccc1)C(Cl)Cl, which Potency is on record?
Answer: The Potency was 38.9 µM (active).

Question: With C[C@]12CC[C@@H](O)C[C@@H]1CC[C@@H]1[C@@H]2CC[C@]2(C)C(=O)CC[C@@H]12 as the compound, how does the Potency read?
Answer: Its Potency is 24.5 µM (active).

Question: Which Potency does the source give for O=S(=O)(C(Cl)(Cl)Cl)C(Cl)(Cl)Cl here?
Answer: Its Potency is 8.71 µM (active).

Question: Which max response does the source give for CCN(CC)C(=O)Cl here?
Answer: Its max response is 13.5% (inactive).

Question: With Oc1c(I)cc(I)cc1I as the compound, how does the max response read?
Answer: Its max response is -25% (inactive).

Question: For Nc1ccc([N+](=O)[O-])cc1, which Potency is on record?
Answer: The Potency was 38.9 µM (active).

Question: Which Potency does the source give for c1ccc2c(c1)Sc1ccccc1N2CC1CN2CCC1CC2 (stereo not drawn) here?
Answer: The Potency was 23.9 µM (active).

Question: Which Potency does the source give for Cc1ccc(N(SC(F)(Cl)Cl)S(=O)(=O)N(C)C)cc1 here?
Answer: The Potency was 5.49 µM (active).

Question: Which Potency does the source give for CC1COC(Cn2cncn2)(c2ccc(Oc3ccc(Cl)cc3)cc2Cl)O1 (stereo not drawn) here?
Answer: Its Potency is 17.4 µM (active).

Question: For Cc1cc(C)c(C(=O)P(=O)(c2ccccc2)c2ccccc2)c(C)c1, which Potency is on record?
Answer: The Potency was 38.9 µM (active).

Question: For N#Cc1cc([N+](=O)[O-])ccc1N, which max response is on record?
Answer: The max response was -6.49% (inactive).
